# FLuc inh – blocks Photinus pyralis firefly luciferase activity; P08659; purified firefly luciferase, luminescence, 8 min; Potency, µM (doses to about 57.1 µM), for inactives: at the highest dose activity change, negative = inhibition, hits mostly inhibitors; 72,000 tested, 2.2% active; also: nearly all actives have a fitted effect of over 40% in size
# Target sequence (P08659 whole entry, looked up): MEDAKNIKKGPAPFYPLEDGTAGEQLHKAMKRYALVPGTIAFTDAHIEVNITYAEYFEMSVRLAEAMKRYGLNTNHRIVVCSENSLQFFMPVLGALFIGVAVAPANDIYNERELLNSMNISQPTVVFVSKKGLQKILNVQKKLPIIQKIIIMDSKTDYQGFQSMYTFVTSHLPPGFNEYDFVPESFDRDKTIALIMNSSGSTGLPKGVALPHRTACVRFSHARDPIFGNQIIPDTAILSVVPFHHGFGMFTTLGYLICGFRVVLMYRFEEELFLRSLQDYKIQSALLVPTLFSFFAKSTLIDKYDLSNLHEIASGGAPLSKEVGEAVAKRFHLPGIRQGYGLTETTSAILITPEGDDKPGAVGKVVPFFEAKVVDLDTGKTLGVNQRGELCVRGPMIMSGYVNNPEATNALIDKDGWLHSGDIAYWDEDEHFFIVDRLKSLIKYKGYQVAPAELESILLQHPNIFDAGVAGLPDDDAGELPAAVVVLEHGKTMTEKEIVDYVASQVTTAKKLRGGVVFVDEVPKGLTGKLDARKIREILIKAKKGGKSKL
#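 qHTS concentration-response profiling: light output of P. pyralis luciferase with luciferin and 10 uM ATP, imidazole buffer pH 7.2. Read by luminescence after 8-min room-temperature incubation.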
# Tau filament bind – binds recombinant human tau filaments; P10636; recombinant tau filaments, thioflavin S fluorescence, 15 h; filaments grown with octadecylsulfate alongside compound; Potency, µM (titrated, usually from 57.1 µM), for inactives: at the highest dose activity change, negative = inhibition; 71,000 tested, 2% active;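 also: actives lower thioflavin S fluorescence by blocking filaments or displacing dye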
#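 ThS-based fibril read: tau 1 uM final, inducer ODS 30 uM final, 37 C for 15 h, ex 450/em 510 nm.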
# ALOX15 inhib – inhibitors of human 15-lipoxygenase (ALOX15); P16050; purified 15hLO-1, xylenol orange hydroperoxide absorbance; Potency, µM (top dose mostly 57.1 µM), without a hit: top-dose activity change, negative = inhibition, usual class: inhibitors; 74,000 tested, 1.4% active; also: nearly all actives have a fitted effect of over 55% in size
#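 Readout: Fe(III)-xylenol orange absorbance, 573-to-405 nm ratio as reaction progress. Enzyme 40 nM purified human 15hLO-1, substrate 50 uM arachidonic acid, 6 min RT after 15 min compound preincubation; Hepes pH 7.5 buffer with Triton X-100.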
# Pol III holo inh – blocks replication by bacterial DNA polymerase III holoenzyme. reconstituted DNA polymerase III holoenzyme replication, biochemical. Potency, µM (titrated, usually from 57.1 µM), inactives show top-dose activity change, negative = inhibition. 71,000 tested, 0.25% active
#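 Reconstituted *E. coli* holoenzyme (0.35 nM Pol III, 1 nM beta, 154 nM SSB, 2 nM primase) was preincubated with compound for 15 min at RT. Synthesis on 1.4 nM ssM13Gori ran 35 min, then was stopped with PicoGreen/EDTA and read as dsDNA fluorescence.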
# ERK AVP block – vasopressin-driven ERK pathway inhibition; HEK293-V1b, vasopressin-stimulated pERK AlphaScreen; AID 995; 72,000 tested, 0.99% active; Potency, µM (titrated, usually from 57.5 µM), without a hit: at the top dose activity, negative = inhibition, most hits filed as inhibitors; also: nearly all actives have a fitted effect of over 55% in size
#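 Overnight-seeded V1b-HEK293 cells in 1% FBS got compound, then vasopressin (25 nM final, 5 min, 37C), then lysis buffer. AlphaScreen detection of phospho-ERK; activity normalized to basal and full-stimulation controls.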
# PK Bst – modulators of Bacillus stearothermophilus pyruvate kinase. Potency, µM. purified pyruvate kinase, luminescence ATP production; ribose 5-phosphate activator present at AC10. 51,000 tested, 1.2% active; in the data active = potency below about 11 µM; inconclusive = mostly about 12 µM to 25 µM;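 the screen sought inhibitors and activators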;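 also: scaled between full activation by ribose 5 phosphate and full inhibition by luteolin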
# * hit, by the source's call; i = inactive; ? = inconclusive; · = no result given; [ ] = dose if it differs, or a comment. Shown are actives, neighbours in structure and some others; about 6% of the full set was active somewhere. Unless noted, calls follow the shape of the dose curve; as a rule, active = well fitted curve in the direction sought with a large enough effect; inconclusive = small, poorly fitted or top-dose-only effect, or another doubt; inactive = no such curve, though single readings can be large; an effect the other way counts as inactive or inconclusive. Unless noted, % is scaled to controls: 0 for no effect and ±100 for the full control effect; potency is read from the fitted curve at half-maximal effect.
SMILES,FLuc inh,Tau filament bind,ALOX15 inhib,Pol III holo inh,ERK AVP block,PK Bst
CCOc1ccc(-c2cc(C(=O)NCCCN3CCN(CC)CC3)c3ccccc3n2)cc1,13µM*,10%,-8%,-2%,-10%,10*
CSc1ccc2c(c1)N(CCCN(C)C)c1ccccc1S2,3%[11.4 µM],3.2µM*,-9%[11.4 µM],-10%[11.4 µM],5%[11.5 µM],·
CCNc1ncc2nc(-c3ccccc3)c(=O)n(C[C@H]3CCCO3)c2n1,0%[11.4 µM],28%,2%,-6%,8%,·
O=C(Nc1cccc(F)c1)N1CC[C@@]2(CCCN(C(=O)c3ccncc3)C2)C1,3%[11.4 µM],5%,3%,8%,-15%,·
Oc1c(Cl)cc(Cl)c(Cl)c1Cl,·,1%,-12%,-1%,?,·
CC(C)(C)C1CCC2(CC1)C(C#N)=C(SCC(=O)NC1CCCCC1)NC(=O)C2C#N (configuration not stated),0%,13µM*,-10%,-6%,15%,>57
COc1ccc(-c2coc3cc(O)cc(O)c3c2=O)cc1,-16%[25.5 µM],?,-27%[25.6 µM],-4%,16µM*,?
O=C(Nc1ccc2nccnc2c1)c1cnccn1,-7%,-1%,3%,-5%,-7%,>57
O=C(c1cc(C(F)(F)F)cc(C(F)(F)F)c1)N1CCC2(CC1)CN(c1ncccn1)C2,2%[11.4 µM],-6%,-4%,-1%,-17%,·
CC(C)(C)Cn1nc(-c2ccc(Cl)cc2)c2c(N)ncnc21,-1%,-23%,8%[25.6 µM],-3%,16µM*,·
CC(=O)c1c(C)[nH]c(C(=O)Nc2ccc3c(c2)OCCO3)c1C,13µM*,-10%,-5%,-9%,13%,i
C=CCN1C(=O)CSC1=Nc1cccc(O)c1,8%,6%,3%,-3%,?,>57
O=C(c1cc(-c2ccco2)nn1-c1cccc(Cl)c1)N1CCCCC1,-7%,?,7.9µM*,-7%,17%,>57
COc1ccc(CCNc2oc(COc3ccccc3F)nc2C#N)cc1,-1%,112%,-21%,0%,7%,>57
CC(C)C(=O)Nc1cccc(NC(=O)c2cc3ccccc3o2)c1,13µM*,10%,-5%,-9%,-16%,i
NC(=O)C1CCN(C(=O)Nc2ccccc2)CC1,·,·,2%,·,-7%,>57
Cc1cc(-c2nnc(-c3cc4ccccc4oc3=O)o2)c(C)n1-c1ccccc1,-3%,3.2µM*,-12%,-2%,-5%,>57
CCn1c2ccccc2c2cc(N)ccc21,-8%,3.2µM*,-17%,0%,?,·
O=C(O)c1cccc(COc2ccccc2Cl)c1,6.3µM*,5%,4%,-2%,-10%,6.7*
COC(=O)c1ccc(CSc2nccn2C)cc1,-5%,27%,-4%,2%,-11%,>57
COc1cccc(-c2cc3nc(-c4ccccc4)cc(N4CCC5(CC4)OCCO5)n3n2)c1,-3%,28%,-5%,4%,-7%,·
O=c1c(CCc2ccccc2)nc2cnc(N3CCNCC3)nc2n1Cc1ccc(F)cc1,1%[11.4 µM],27%,-2%,-4%,?,·
O=CNc1ncn[nH]1,4%[11.4 µM],-1%[11.4 µM],-7%[11.4 µM],-9%[11.4 µM],-2%[11.5 µM],·
CC[C@](N)(CCC(=O)O)C(=O)O,1%,-15%,-23%[25.6 µM],1%,8%,·
CCOC(=O)CSc1nc(-c2ccncc2)ccc1C#N,7.9µM*,·,·,·,·,i
SMILES,FLuc inh,Tau filament bind,ALOX15 inhib,Pol III holo inh,ERK AVP block,PK Bst
CS(=O)(=O)Nc1cccc(-c2cncnc2NCc2cccs2)c1,0%[2.29 µM],-1%,-2%,-13%,-18%,·
N#C/C(=C(/N)Sc1ccc(N)cc1)c1ccccc1C(F)(F)F,·,·,?,·,0.32µM*,·
Cc1nc(N2CCN(Cc3nc4ccccc4[nH]3)CC2)c2oc3ccccc3c2n1,2%,30%,-7%,8%,?,>57
OC[C@@H]1O[C@@H](n2cnc3c(NC4CCCC4)ncnc32)[C@@H](O)[C@H]1O,2%,-10%,-5%,-9%,-30%,·
Fc1cccc2sc(Nc3nnc(-c4ccco4)o3)nc12,25µM*,-4%,7%,-8%,25%,·
CC(C)c1cccc2nc3c(c([Si](C)(C)C(C)(C)C)c12)Cn1c-3cccc1=O,·,?,·,-4%,30%,·
C=CCn1c(N)c(C(=O)NCC2CCCO2)sc1=S (configuration not stated),-6%,11%,?,4%,-24%,>57
O=C1C[C@@H](O)[C@@H](O)[C@@H]2[C@H]3C(=O)N(c4ccc(F)cc4F)C(=O)[C@@H]3CC[C@@H]12,0%[11.4 µM],·,4%[11.4 µM],·,32%[11.5 µM],·
N#CC1=C2SCN(Cc3ccco3)CN2C(=O)CC1c1cccc2ccccc12 (configuration not stated),-3%,?,7.9µM*,-1%,?,i
CC(=O)NC12CC3CC(C1)CC(C(=O)OCC(=O)c1ccc4c(c1)OCCO4)(C3)C2,4µM*,-13%,6%,-4%,-18%,4.3*
Fc1ccc(-n2[nH]nnc2=S)cc1N1CCCC1,-4%,-17%,25µM*,0%,-14%,>57
CCCCNc1nc(C)nc2c1nc(-c1ccccc1)n2CCN1CCCCC1,·,59%,13µM*,-6%,-28%,·
CN1CCN(Cc2nc3c(c(=O)n(C)c(=O)n3C)n2Cc2ccccc2Cl)CC1,13µM*,34%,?,-3%,·,·
CNc1nc2c(c(=O)n(C)c(=O)n2C)n1Cc1ccccc1,2%,4%,3%,0%,-20%,>57
